# Reference: the supplement of paper PMC11006884
# Of roughly 6,500 targets only a part is listed; those with a hit were picked by preference. About 2% of all pairs of compound and target were hits. Values without a mark were called inactive.
# Compound: COC(=O)C#Cc1ccccc1 [methyl 3-phenylpropiolate]
# Test: log2 ratio of iodoacetamide-alkyne labeling of the cysteine site, DMSO over compound (competition); higher = stronger covalent engagement of the cysteine by the compound, active = 1 or more
# Settings: 500 µM; treatment time 1 h; system: HEK293T cell lysate
# Method in brief: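 Three replicates, each with duplicate channels, were prepared from HEK293T lysate (2 mg/mL) treated with vehicle or electrophile at 500 µM for 1 h at ambient temperature. Iodoacetamide alkyne was then applied for 1 h, and samples were clicked to sCIP-TMT reagents, pooled, trypsin-digested overnight at 37 °C, enriched on streptavidin, acid-eluted and analysed on Orbitrap Eclipse LC-MS/MS with FAIMS, with FragPipe quantification. The log2 competition ratio per cysteine is the mean control-channel divided by the mean compound-channel reporter intensity. Cysteines quantified in only one replicate were left out.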
# UniProt P53597, sequence (P53597 whole entry, looked up): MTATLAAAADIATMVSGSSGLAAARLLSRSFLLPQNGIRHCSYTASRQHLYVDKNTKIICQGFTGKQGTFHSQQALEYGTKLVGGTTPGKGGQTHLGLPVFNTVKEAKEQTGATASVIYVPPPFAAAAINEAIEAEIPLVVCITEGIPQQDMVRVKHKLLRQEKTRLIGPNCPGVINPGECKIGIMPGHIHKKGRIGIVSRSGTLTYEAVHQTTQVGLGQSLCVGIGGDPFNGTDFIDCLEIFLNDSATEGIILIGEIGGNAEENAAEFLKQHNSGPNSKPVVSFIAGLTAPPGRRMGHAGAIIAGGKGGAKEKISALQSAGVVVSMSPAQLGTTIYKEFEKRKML
# UniProt P56589, sequence (P56589 whole entry, looked up): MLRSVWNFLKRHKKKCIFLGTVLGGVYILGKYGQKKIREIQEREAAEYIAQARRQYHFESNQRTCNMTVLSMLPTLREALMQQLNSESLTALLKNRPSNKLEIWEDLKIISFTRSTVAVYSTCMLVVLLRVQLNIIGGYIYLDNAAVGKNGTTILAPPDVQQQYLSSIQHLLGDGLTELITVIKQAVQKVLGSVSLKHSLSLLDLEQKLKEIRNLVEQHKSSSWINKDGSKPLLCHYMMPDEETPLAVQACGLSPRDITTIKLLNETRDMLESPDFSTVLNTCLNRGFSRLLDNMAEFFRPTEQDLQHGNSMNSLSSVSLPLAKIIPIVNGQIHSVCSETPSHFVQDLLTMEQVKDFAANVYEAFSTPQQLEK
# UniProt Q15424, sequence (Q15424 whole entry, looked up): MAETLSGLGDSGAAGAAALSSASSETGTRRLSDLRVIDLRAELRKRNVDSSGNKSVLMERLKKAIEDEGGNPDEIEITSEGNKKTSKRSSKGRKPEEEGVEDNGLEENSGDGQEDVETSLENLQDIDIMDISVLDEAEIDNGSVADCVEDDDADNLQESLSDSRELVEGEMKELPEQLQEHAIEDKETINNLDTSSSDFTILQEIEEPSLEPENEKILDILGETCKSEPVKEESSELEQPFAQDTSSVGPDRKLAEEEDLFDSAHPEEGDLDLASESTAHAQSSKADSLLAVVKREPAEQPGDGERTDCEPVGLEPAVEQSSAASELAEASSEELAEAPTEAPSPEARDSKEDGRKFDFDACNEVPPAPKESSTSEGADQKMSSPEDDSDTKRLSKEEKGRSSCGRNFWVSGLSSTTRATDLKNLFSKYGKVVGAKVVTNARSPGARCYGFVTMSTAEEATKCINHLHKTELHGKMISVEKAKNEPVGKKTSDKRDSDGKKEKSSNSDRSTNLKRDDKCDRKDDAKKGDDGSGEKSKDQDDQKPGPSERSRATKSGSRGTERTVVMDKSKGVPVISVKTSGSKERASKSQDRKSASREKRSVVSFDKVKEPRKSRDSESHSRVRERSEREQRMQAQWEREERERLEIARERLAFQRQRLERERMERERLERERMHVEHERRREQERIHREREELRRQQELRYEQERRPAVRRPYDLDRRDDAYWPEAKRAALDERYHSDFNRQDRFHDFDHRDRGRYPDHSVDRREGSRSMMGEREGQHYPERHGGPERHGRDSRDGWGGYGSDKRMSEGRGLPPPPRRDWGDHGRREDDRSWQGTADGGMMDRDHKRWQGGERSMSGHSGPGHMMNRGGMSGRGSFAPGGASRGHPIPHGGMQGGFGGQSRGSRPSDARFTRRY
# UniProt Q12923, sequence (Q12923 whole entry, looked up): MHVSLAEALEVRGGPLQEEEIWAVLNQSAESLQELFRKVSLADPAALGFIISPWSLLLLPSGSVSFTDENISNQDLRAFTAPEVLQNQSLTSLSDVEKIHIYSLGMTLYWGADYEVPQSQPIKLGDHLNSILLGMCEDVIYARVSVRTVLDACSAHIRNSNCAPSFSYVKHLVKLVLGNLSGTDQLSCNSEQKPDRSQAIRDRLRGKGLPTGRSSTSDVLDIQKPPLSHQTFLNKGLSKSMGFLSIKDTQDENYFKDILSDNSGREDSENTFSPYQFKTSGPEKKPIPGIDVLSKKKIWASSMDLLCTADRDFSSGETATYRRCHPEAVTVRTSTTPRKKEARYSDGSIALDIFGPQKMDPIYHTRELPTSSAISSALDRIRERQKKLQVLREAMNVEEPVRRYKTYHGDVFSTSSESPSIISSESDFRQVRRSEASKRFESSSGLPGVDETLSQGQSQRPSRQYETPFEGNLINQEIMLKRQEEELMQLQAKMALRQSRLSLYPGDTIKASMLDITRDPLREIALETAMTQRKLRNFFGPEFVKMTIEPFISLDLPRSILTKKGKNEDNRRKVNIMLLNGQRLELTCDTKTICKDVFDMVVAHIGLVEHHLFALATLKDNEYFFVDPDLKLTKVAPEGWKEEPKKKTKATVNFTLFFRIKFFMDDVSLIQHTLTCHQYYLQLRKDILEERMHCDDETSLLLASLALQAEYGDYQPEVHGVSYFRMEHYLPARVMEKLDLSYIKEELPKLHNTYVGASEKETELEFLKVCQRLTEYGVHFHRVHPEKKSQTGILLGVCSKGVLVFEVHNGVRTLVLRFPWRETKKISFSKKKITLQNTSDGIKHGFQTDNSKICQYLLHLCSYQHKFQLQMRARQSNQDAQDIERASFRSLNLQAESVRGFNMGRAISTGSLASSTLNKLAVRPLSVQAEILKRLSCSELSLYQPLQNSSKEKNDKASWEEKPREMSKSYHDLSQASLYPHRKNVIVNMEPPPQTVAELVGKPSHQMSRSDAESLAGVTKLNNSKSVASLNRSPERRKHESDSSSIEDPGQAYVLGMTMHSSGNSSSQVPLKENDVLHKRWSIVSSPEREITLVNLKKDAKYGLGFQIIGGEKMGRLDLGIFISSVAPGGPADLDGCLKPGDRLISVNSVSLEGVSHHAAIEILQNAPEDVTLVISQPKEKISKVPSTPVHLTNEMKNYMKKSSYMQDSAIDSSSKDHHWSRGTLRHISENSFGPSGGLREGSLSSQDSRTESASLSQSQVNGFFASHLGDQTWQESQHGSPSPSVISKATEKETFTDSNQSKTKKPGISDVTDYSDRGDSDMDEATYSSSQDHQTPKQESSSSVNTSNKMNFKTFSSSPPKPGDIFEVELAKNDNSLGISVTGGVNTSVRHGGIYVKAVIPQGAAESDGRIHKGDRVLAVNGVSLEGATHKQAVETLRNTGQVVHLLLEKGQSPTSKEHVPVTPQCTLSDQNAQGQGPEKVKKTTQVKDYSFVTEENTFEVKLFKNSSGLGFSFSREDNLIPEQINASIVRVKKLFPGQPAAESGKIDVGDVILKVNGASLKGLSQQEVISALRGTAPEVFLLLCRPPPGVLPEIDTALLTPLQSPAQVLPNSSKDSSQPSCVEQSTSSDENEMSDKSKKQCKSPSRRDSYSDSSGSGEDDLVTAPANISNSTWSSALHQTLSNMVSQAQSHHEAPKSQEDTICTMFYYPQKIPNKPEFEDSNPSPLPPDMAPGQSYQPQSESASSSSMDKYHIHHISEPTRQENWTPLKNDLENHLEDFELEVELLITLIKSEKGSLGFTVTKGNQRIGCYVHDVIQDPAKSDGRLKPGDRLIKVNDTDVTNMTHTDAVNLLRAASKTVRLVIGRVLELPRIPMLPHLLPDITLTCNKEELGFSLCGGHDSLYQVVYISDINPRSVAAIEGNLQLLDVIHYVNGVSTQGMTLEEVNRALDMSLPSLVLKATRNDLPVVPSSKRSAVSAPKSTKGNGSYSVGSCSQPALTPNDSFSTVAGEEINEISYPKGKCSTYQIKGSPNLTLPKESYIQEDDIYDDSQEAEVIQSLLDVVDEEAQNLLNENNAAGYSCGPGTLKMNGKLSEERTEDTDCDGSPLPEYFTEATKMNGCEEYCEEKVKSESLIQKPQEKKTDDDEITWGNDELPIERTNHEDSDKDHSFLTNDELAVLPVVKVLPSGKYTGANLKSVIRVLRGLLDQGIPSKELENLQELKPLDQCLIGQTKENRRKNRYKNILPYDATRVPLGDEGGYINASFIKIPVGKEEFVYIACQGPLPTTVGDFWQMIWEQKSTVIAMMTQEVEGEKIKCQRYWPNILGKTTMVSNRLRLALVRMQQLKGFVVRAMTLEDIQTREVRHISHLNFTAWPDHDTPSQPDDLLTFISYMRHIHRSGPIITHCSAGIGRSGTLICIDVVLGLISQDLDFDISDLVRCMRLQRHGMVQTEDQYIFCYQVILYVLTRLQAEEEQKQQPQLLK
# UniProt Q01581, sequence (Q01581 whole entry, looked up): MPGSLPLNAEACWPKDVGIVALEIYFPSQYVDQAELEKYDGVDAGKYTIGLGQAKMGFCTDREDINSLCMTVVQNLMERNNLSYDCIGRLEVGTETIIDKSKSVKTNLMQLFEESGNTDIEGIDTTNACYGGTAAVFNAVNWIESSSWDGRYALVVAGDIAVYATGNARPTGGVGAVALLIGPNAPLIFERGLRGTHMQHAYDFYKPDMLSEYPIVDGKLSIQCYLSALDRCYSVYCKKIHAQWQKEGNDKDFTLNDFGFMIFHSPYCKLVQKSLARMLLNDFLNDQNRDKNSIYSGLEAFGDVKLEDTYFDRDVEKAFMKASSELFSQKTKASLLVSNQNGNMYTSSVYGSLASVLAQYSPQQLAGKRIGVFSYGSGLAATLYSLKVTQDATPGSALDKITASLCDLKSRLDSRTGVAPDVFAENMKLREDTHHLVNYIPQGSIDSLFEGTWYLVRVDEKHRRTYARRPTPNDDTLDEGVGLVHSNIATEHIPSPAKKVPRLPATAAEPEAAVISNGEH
# UniProt Q13418, sequence (Q13418 whole entry, looked up): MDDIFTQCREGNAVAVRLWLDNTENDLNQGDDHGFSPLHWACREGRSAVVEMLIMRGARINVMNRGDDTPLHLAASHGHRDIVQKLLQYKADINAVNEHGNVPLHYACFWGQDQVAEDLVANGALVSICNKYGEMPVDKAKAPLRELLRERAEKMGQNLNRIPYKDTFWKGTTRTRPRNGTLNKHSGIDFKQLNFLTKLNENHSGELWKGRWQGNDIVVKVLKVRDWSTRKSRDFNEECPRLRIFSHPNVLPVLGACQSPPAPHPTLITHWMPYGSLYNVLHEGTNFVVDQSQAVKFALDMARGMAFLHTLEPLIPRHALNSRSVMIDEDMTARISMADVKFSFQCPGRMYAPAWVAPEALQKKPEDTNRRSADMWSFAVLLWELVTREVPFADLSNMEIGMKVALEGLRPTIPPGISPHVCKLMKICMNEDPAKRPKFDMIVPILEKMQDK
row,Target,log2 ratio of iodoacetamide-alkyne labeling
1,PTPN13 C937 (UniProt Q12923),0.773
2,ACOX1 C199 (UniProt Q15067),0.0457
3,SAFB C404 (UniProt Q15424),1.14 (active)
4,MRPS11 C186 (UniProt P82912),0.527
5,UniProt P62330_C155,0.452
6,NUP98 C1027 (UniProt P52948),0.378
7,TTLL12 C612 (UniProt Q14166),0.0779
8,COPB1 C248 (UniProt P53618),-0.00654
9,UniProt Q02040_C542,0.763
10,MARS C12 (UniProt P56192),0.428
11,C5orf22 C195 (UniProt Q49AR2),0.458
12,PITRM1 C556 (UniProt Q5JRX3),0.0671
13,LLGL1 C1059 (UniProt Q15334),0.241
14,ILK C422 (UniProt Q13418),0.358
15,LGALS3BP C489 (UniProt Q08380),1.72 (active)
16,HMGCS1 C86 (UniProt Q01581),0.0742
17,PPP2R5D C17 (UniProt Q14738),0.818
18,PDCD11 C151 (UniProt Q14690),0.508

row,Target,log2 ratio of iodoacetamide-alkyne labeling
1,PDS5A C581 (UniProt Q29RF7),0.744
2,MTA1 C512 (UniProt Q13330),0.481
3,UniProt P60709_C217,0.0537
4,NUP107 C78 (UniProt P57740),0.705
5,MORC3 C619 (UniProt Q14149),0.279
6,NUMA1 C658 (UniProt Q14980),-0.0504
7,FOXK1 C665 (UniProt P85037),0.531
8,RRP12 C31 (UniProt Q5JTH9),1.26 (active)
9,BLM C704 (UniProt P54132),0.6
10,TJP1 C1727 (UniProt Q07157),0.0718
11,PITRM1 C780 (UniProt Q5JRX3),0.31
12,SMC1A C987 (UniProt Q14683),0.473
13,NDUFA5 C17 (UniProt Q16718),0.144
14,SUCLG1 C181 (UniProt P53597),1.72 (active)
15,LAGE3 C23 (UniProt Q14657),0.594
16,UniProt Q02930_C69,1.09 (active)
17,CNBP C140 (UniProt P62633),0.134
18,PEX3 C65 (UniProt P56589),0.385
